The list is not random: actives were taken first. Their share in the collection is about 2.5%.
Pol beta inh – inhibitors of human DNA polymerase beta; actives 1.3% (n = 340,000); Potency, µM (highest dose often 114 µM), for the others: at the top dose activity change, negative = inhibition, actives largely listed as inhibitors; Pol beta primer extension/strand displacement, fluorescence kinetic; note: % is set by controls: 0 for no effect and ±100 for the full control effect
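Homogeneous kinetic assay of primer extension and strand displacement by 10 nM Pol beta, preincubated 15 min at room temperature with compound before 50 nM substrate (final) was added. Read at 0 and 10 min; four-parameter Hill fit.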
POLK inh – inhibitors of human DNA polymerase kappa; Potency, µM (titrated, usually from 107 µM), for the others: top-dose activity, negative = inhibition, actives largely listed as inhibitors; Q9UBT6; purified Pol kappa, fluorescent DNA synthesis assay, 10 min; actives 0.53% (n = 400,000); note: % is set by controls: 0 for no effect and ±100 for the full control effect
Target sequence (Q9UBT6 whole entry, looked up): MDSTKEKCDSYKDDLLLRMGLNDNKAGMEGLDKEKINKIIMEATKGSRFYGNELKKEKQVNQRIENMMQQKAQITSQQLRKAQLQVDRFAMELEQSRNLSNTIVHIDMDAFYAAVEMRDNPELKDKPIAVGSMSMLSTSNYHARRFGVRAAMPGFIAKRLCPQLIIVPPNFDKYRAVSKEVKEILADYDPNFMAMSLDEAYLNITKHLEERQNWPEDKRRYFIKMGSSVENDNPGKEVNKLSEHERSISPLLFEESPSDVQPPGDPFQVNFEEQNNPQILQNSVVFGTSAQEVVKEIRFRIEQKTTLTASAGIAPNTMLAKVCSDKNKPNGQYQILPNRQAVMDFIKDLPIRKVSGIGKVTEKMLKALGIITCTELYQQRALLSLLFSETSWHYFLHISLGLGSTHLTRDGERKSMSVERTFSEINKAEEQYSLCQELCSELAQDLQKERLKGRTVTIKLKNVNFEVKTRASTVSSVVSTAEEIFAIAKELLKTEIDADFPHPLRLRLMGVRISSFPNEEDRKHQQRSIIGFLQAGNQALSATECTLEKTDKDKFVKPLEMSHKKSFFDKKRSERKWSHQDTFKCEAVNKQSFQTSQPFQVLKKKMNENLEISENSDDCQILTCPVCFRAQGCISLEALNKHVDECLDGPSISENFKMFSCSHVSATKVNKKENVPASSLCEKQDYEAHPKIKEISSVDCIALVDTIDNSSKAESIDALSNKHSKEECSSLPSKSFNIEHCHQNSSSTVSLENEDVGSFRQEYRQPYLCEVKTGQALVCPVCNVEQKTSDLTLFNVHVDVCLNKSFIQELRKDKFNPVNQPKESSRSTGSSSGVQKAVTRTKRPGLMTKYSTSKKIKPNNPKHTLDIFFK
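10 nM Pol kappa was preincubated with compounds for 15 min at room temperature. Reaction started with 50 nM (final) substrate. Fluorescence read kinetically at 0 and 10 min.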
POLH inh – blocks human DNA polymerase eta activity | actives 1.2% (n = 390,000) | recombinant Pol eta, fluorescent DNA replication assay | Q9Y253 | Potency, µM (top dose mostly 114 µM), for inactives: at the highest dose activity change, negative = inhibition, hits mostly inhibitors | AID 588591; note: % is set by controls: 0 for no effect and ±100 for the full control effect
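Pol eta at 10 nM preincubated with compounds 15 min at room temperature; reaction started with fluorescent substrate (50 nM final) and read kinetically at 0 and 10 min.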
L3MBTL1 inh – inhibitors of human L3MBTL1; Q9Y468; AlphaScreen L3MBTL1–H3K9me1 peptide binding; Potency, µM (top dose mostly 57.1 µM), without a hit: top-dose activity, negative = inhibition, actives largely listed as inhibitors; actives 0.66% (n = 230,000); AID 485360; note: % is set by controls: 0 for no effect and ±100 for the full control effect; nearly all actives have a fitted effect of over 60% in size
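Displacement of a biotinylated histone H3(1-15) peptide monomethylated at Lys9 (75 nM) from L3MBTL1 (50 nM) was measured by AlphaScreen after a 30 min room-temperature compound incubation; cefsulodin titration served as intraplate control.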
Pol iota inh – blocks human DNA polymerase iota activity; Pol iota fluorescent replication assay, 10 min; Potency, µM (doses to about 115 µM), inactives show at the top dose activity, negative = inhibition, usual class: inhibitors; Q9UNA4; actives 1% (n = 390,000)
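Fluorescent replication assay read twice, at 0 min and 10 min after adding 50 nM (final) substrate. Enzyme (10 nM) and compounds were first incubated 15 min at room temperature; enzyme-free buffer wells were negative controls.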
WRN inhibitor – WRN helicase (human) inhibition. Q14191. WRN helicase unwinding, fluorescent forked duplex, kinetic. Potency, µM (doses to about 114 µM), for the others: at the top dose activity change, negative = inhibition, hits mostly inhibitors. actives 0.46% (n = 360,000). AID 651768; note: % is set by controls: 0 for no effect and ±100 for the full control effect; nearly all actives have a fitted effect of over 55% in size
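Screening of the MLSMR collection measured strand separation of a quenched forked DNA duplex (100 nM) by 20 nM WRN with 2 mM ATP, all final. Compounds were preincubated with enzyme 15 min at room temperature.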
* = called active by the depositor; ? = inconclusive; . = not tested or not shown; [ ] = remark or other dose. Calls come from the whole dose curve; as a rule, active = well fitted curve in the direction sought with a large enough effect; inconclusive = small, poorly fitted or top-dose-only effect, or another doubt; inactive = no such curve, though single readings can be large; an effect the other way counts as inactive or inconclusive. Potency is the fitted concentration of half-maximal effect.

SMILES | Pol beta inh | POLK inh | POLH inh | L3MBTL1 inh | Pol iota inh | WRN inhibitor
CN(C)CCCNc1cc(O)c2ncccc2c1 | . | -12.9% | -5.2% | ? | 6.31µM* | .
Cc1cccc(NC(=O)c2cc(-c3ccc(C)c(C)c3O)n[nH]2)c1 | -9.2% | 11.0% | -26.1% | . | 79.4µM* | -6.0%
CCn1nc(C)cc1C(=O)n1nc(C)c(Sc2ncccn2)c1C | 41.3% | -3.9% | -14.4% | 11.9% | 136.0% | -16.1%
CCCCNC(=O)COC(=O)c1c2c(nc3ccccc13)/C(=C\c1cccs1)CC2 | . | ? | ? | . | ? | 1.0%[11.6 µM]
O=[N+]([O-])c1ccc(/C=N/N=C/c2ccc([N+](=O)[O-])o2)o1 | -25.9% | ? | ? | ? | 22.4µM* | -16.7%
OCCN1CCN(Cc2cc(Cl)c3cccnc3c2O)CC1 | -0.3% | -19.3% | -10.5% | . | 35.3% | -5.9%
COc1cc(NC(=O)c2ccccc2)c(OC)cc1NC(=O)CSc1[nH]c(=O)cc(C)c1C#N | ? | 1.6% | -22.3% | . | -4.5% | -6.0%
CCc1cccc(C)c1NC(=O)CN1C(=O)NC(Cc2ccccc2)C1=O (stereo not drawn) | 21.3% | 5.9% | -18.4% | . | 64.3% | -6.8%
O=c1c2c([nH]c3ccccc13)C(=C1CCCC1)CC2 | 31.6µM* | 39.8µM* | 20µM* | ? | ? | 50.1µM*
O=C(NCC1CCCO1)C(c1cccs1)N(C(=O)Cn1nnc(-c2cccs2)n1)C1CCCC1 (stereo not drawn) | 21.7% | -23.7% | 8.7% | 1.5% | 18.7% | -1.7%
Cc1ccc(C(=O)OCc2nnc(-c3ccccc3)o2)s1 | . | 3.3% | -8.5% | 10.4% | 51.3% | 1.2%
O=C(NNC(=O)C1C2CCCCC21)c1coc(=O)c(Br)c1 (stereo not drawn) | ? | ? | 50.1µM* | . | 44.7µM* | -5.4%[11.6 µM]
CCCCN1C(=O)C(=O)N(CC(=O)Nc2sc(CC)cc2C(=O)OCC)C1=O | . | -6.5% | 1.3% | -3.8% | 79.4µM* | -13.5%[11.6 µM]
CCOc1cc2c(C#N)c(N(CC)CC)nc(N)c2c(N)n1 | . | -4.7% | -15.9% | . | 10µM* | -5.8%[57.1 µM]
O=C(Nc1ccc(F)cc1)C1CCN(S(=O)(=O)c2ccc3c(c2)CCCN3C(=O)C2CCC2)CC1 | 1.4% | -4.3%[60.1 µM] | -19.1% | . | -13.8% | .
COc1ccccc1-n1c(SCC(=O)N2CCOCC2)nc2ccccc2c1=O | 19.5% | -1.4% | -1.5% | . | 59.3% | 2.9%
Cc1ccc(C)c(S(=O)(=O)Nc2ccc(O)c3ccccc23)c1 | 15.4% | -9.2% | -12.0% | -45.0% | ? | -3.9%
COc1cc(NC(=O)c2cc3ccccc3cc2O)c(OC)cc1Cl | -19.1% | 7.4% | -0.8% | . | -5.6% | -5.0%
Cc1c(-c2nsc(NC(=O)c3ccc(Cl)cc3)n2)nnn1-c1ccc(C(C)C)cc1 | ? | -17.7% | 5.2% | . | 13.1% | .
Cc1cc(Br)c2nc3c(c(C(=O)O)c2c1)CCCCC3 | 8.2%[57.1 µM] | -10.4% | -1.5% | 18.1% | 100.2% | -7.7%
COc1ccc(C2C(C(C)=O)=C(C)N=c3s/c(=C\c4cc(C)n(C)c4C)c(=O)n32)c(OC)c1 (stereo not drawn) | 12.2% | -12.2% | -24.2% | -17.8% | -8.2% | ?
CC(NC(=O)CN1c2cccc3cccc(c23)S1(=O)=O)c1ccc(S(N)(=O)=O)cc1 (stereo not drawn) | . | ? | 20µM* | ? | 28.2µM* | ?
S=c1[nH]nc(-c2ccccn2)n1/N=C/c1ccco1 | -9.8% | ? | -5.1% | 20µM* | ? | -3.0%
O=c1c2ccccc2sc2nc(C3CCCCC3)n(Cc3ccco3)c(=O)c12 | 22.4µM* | -8.1% | ? | . | ? | -22.1%
Cc1ccc(C2(C)NC(=O)N(CC(=O)c3ccc(Cl)s3)C2=O)cc1 (stereo not drawn) | 20µM* | -15.4% | ? | -0.6% | ? | -18.4%[57.1 µM]
Cc1cc(NC(=O)CSc2sc3c(O)cc(=O)[nH]c3c2C#N)ccc1Br | ? | ? | 28.2µM* | . | 56.2µM* | -7.1%[11.6 µM]
Cc1cccc(N2C(=O)/C(=C\c3ccc(C(=O)O)cc3)c3ccccc3C2=O)c1 | -7.4% | -19.4% | 44.7µM* | 1.4% | 46.4% | -2.9%

Bioassay records from PubChem.
